Only some compounds are listed: those with a hit (about 3.5% of all), similar ones and a draw of the others.
TEAD-YAP inh = TEAD-YAP interaction inhibition | HEK-TIYL cells, TEAD-Gal4/YAP UAS-luciferase luminescence | inhibition, % at 9.12 µM | 640,000 tested, 1.4% active; in the data active = inhibition above about 32%;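 also: 0% = median of test compound wells and 100% = reference inhibitor wells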
FBW7 activator = human FBW7 E3 ligase activation, primary screen. Q969H0. AlphaScreen FBW7–phospho-cyclin E peptide binding, activator screen. normalized activity (activation), % at 26.1 µM. 650,000 tested, 0.13% active. AID 1259310; in the data active = normalized activity above about 1.9%;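 also: purified mutant Fbw7 with reduced substrate affinity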
Target sequence (Q969H0 whole entry, looked up): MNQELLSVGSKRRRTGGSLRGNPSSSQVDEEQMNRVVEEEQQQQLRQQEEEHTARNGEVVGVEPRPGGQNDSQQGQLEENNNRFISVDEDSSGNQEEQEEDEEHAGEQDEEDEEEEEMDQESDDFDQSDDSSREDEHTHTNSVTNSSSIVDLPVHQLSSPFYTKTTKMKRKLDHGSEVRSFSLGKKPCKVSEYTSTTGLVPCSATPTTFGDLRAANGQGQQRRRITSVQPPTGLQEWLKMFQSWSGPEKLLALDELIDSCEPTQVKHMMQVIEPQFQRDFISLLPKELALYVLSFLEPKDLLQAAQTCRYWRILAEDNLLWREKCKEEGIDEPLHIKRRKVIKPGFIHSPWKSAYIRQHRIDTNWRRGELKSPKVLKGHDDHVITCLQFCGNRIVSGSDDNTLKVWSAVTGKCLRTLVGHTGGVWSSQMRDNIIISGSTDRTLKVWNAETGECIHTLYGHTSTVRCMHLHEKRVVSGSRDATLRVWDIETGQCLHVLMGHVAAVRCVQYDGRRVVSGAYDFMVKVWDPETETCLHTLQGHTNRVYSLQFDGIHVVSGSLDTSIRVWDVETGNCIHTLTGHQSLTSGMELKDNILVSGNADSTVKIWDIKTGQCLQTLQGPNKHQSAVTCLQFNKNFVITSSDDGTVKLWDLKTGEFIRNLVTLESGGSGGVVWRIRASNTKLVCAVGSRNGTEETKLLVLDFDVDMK
MITF inh = human MITF inhibition, primary screen | AlphaScreen MITF homodimerization, bead proximity signal | inhibition, % at 2.6 µM | 650,000 tested, 0.91% active | AID 1259374; in the data active = inhibition above about 50%;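 also: 0% = vehicle wells with protein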
GPR151 ag = human GPR151 activation; activation, % at 11.2 µM; 650,000 tested, 1% active; PathHunter beta-arrestin GPR151 cells, luminescence; Q8TDV0; in the data active = activation above about 4.9%;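 also: 0% = median of compound wells and 100% = cells with positive control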
* marks the source's active call; other numbers are inactive results; . = not tested or not shown.

SMILES	TEAD-YAP inh	FBW7 activator	MITF inh	GPR151 ag
CC(C)C(=O)NC(c1cccc([N+](=O)[O-])c1)c1ccc2cccnc2c1O (stereo unspecified)	73*	-2	54*	1
O=C1NC(=O)C(=Cc2cc(O)c(O)c(Br)c2)C(=O)N1	4	0	58*	2
C=CCn1c(=NC(=O)C2=COCCO2)sc2cc(F)ccc21	-15	1.9*	-2	-1
Cc1nc(NCc2ccco2)c2nnn(Cc3ccccc3Cl)c2n1	-4	0	1	0
Fc1cc(-c2nc(Nc3ccc(Cn4ccnc4)cc3)ncc2F)cc(N2CCOCC2)c1	89*	0	4	0
COc1ccc(CN(C)CN2C(=O)NC3(CCC(C(C)(C)C)CC3)C2=O)cc1 (stereo unspecified)	6	0	3	2
COc1cccc(Nc2nc(-c3ccc(OC)cc3OC)cs2)c1	64*	0	7	1
Cc1cc(C)nc(N/N=C/c2cc([N+](=O)[O-])ccc2O)n1	19	-1	44	0
CSCCOC(=O)c1[nH]c2c(c1C)C(=O)CC(c1ccco1)C2 (stereo unspecified)	50*	0	13	2
CC(=O)NC(c1ccccc1C)c1ccc2cccnc2c1O (stereo unspecified)	85*	-1	24	-1
Cc1ccc2nc(-c3cccc(N)c3)[nH]c2c1	60*	0	0	-8
CCOC(=O)C1CCN(Cc2cc(Cl)c3cccnc3c2O)CC1	72*	0	43	-1
CN(CC(=O)NC1CCCCCC1)c1nnc(N2CCCC2=O)s1	-2	1	9	-2
CCCCCCCc1c2c(C)c(C(=O)OCC)nc-2cc2n1CC(C)=C2C	42*	0	11	2
CC(=O)Nc1ccc(NC(=O)CSc2nnc3[nH]c(=O)c(C)c(C)n23)cc1	3	0	10	0
CC(=O)Nc1ccc(N2CCCCC2)c(C(=O)Nc2cccc(C)c2)c1	4	0	12	-1
CCN1C(=O)c2cccc3c(N4CCCC4)ccc(c23)C1=O	-5	2.1*	-8	-1
OCCNc1nc(Nc2ccc(-n3ccnc3)cc2)nc2c1ncn2-c1ccsc1	47*	0	4	1
Cc1ccc(S(=O)(=O)Nc2ccccc2C(=O)Nc2nc(-c3ccc(Cl)cc3)cs2)cc1	53*	0	2	1
CC(=O)c1cccc(NC(=O)N2CCCC2C(=O)NCC(C)C)c1 (stereo unspecified)	1	0	7	0
Cc1cccc(C(=O)Nc2ccccc2CO)c1	-12	0	5	-5
CCCCn1c2c(=O)n(C)c(=O)n(C)c2n2c(-c3ccc(Cl)cc3)nnc12	-14	0	26	1
CC1CN(Cc2cc(Cl)c3cccnc3c2O)CC(C)O1 (stereo unspecified)	24	0	56*	-1
O=C(c1ccc(Cl)cc1)C1CCN(S(=O)(=O)c2ccc(F)cc2)CC1	-8	0	21	-1
COc1ccc(N2C(=O)CC(NCCc3c[nH]c4ccccc34)C2=O)cc1 (stereo unspecified)	-1	0	6	0
SMILES	TEAD-YAP inh	FBW7 activator	MITF inh	GPR151 ag
COc1ccccc1C1NC(=O)c2[nH]nc(-c3ccc(C)cc3)c21 (stereo unspecified)	55*	0	9	1
c1ccc(-c2cc3ccccc3[nH]2)nc1	-38	0	17	-3
O=C(Nc1ccc(Br)cc1)c1ccc(F)c(S(=O)(=O)NCC2CCCO2)c1 (stereo unspecified)	50*	0	1	1
CCCC(=O)NC(c1ccc(OC)cc1)c1c(O)ccc2ccccc12 (stereo unspecified)	44*	0	-15	0
NC(=O)c1ccccc1NC(=O)c1ccc(CN2CCOCC2)cc1	36*	0	24	0
O=C(NCc1cccc(C(F)(F)F)c1)C1CCN(c2ccc(Nc3ccccc3)nn2)CC1	-1	0	1	1
Cc1cccc(N2C(=O)c3ccc(Oc4ccc(NC(=O)CCS(=O)(=O)c5ccc(Br)cc5)cc4)cc3C2=O)c1	-11	0	-1	-1
O=C1C(Cl)=C(NCCN2CCCCC2)C(=O)c2ccccc21	41*	0	9	-4
c1ccc(-c2nc(NC3CC3)cc(-c3cccnc3)n2)cc1	23	0	17	1
COc1cc(OC)c(OC)cc1CNC1CCCc2ccccc21 (stereo unspecified)	4	0	44	1
CCCCC/C=C/C=C1/C(=O)C=C[C@@H]1C/C=C\CCCC(=O)O	.	.	35	0
NC(=O)c1cnn(-c2ccnc(NC(=O)Cc3ccc4c(c3)OCO4)c2)c1	45*	0	17	-2
NC(=O)c1ccccc1NC(=O)/C=C/c1ccc(Cl)cc1	-55	0	3	-3
CN1CCN(c2nccn3c(-c4ccc(OC(F)(F)F)cc4)cnc23)CC1	1	0	-6	-1
Cc1cccc(C)c1NC(=O)CSc1n[nH]c(N)n1	-8	0	-6	0
COc1cc(/C=C2\SC(=S)N(CCCC(=O)O)C2=O)ccc1O	62*	0	5	2
CCN(CC)CCNc1cc(C)nc2c1C(=O)C(=O)C=C2N1CCCCC1	94*	0	9	0
COc1ccc(C(=O)Nc2cc(Cl)ccc2C(=O)O)cc1	6	0	15	-1
FC(F)(F)c1cccc(NCc2cn3cccnc3n2)c1	-1	2.3*	3	0
CCOc1ccc(CC(=O)Nc2nc3c(s2)Cc2ccccc2-3)cc1	-2	0	-7	-2
O=c1oc2ccccc2cc1-c1csc(Nc2cccc(C(F)(F)F)c2)n1	1	0	13	2
CCOC(=O)C1(C)/C(=N/Nc2ccc(F)cc2)C(=O)C(=O)N1c1ccccc1 (stereo unspecified)	7	0	12	1
CCC(=O)N(CCCN1C(=O)c2cccc3cccc(c23)C1=O)c1ccc(OC)cc1	0	0	-8	1
CN(C)S(=O)(=O)c1ccc(C(=O)Nc2ccc(Cc3ccncc3)cc2)cc1	22	0	-5	1
c1ccc(Nc2nc(Nc3ccc(-n4ccnc4)cc3)nc3c2ncn3-c2ccccc2)cc1	20	0	8	3
SMILES	TEAD-YAP inh	FBW7 activator	MITF inh	GPR151 ag
COc1cc(C(Nc2cc(C)ccn2)c2ccc3cccnc3c2O)ccc1O (stereo unspecified)	-11	0	54*	1
Cc1ccc2sc(-c3ccc(N)cc3)nc2c1	87*	0	7	-8
CC(C)c1ccc(-c2csc(NC(=O)c3ccnn3C)n2)cc1	57*	0	-22	2
Cc1nc(NCCN2CCOCC2)c2sc3nc4c(cc3c2n1)COC(C)(C)C4	-25	0	-6	1
CCn1c2ccccc2c2cc(CN3CCN(Cc4cc(OC)c(O)c(OC)c4)CC3)ccc21	-6	0	46	1
CC(=O)c1ccc2c(c1)[C@@H]1C=CC[C@@H]1[C@H](c1cc3c(cc1Br)OCO3)N2	53*	0	-2	-1
CCOc1cc(C=C2C(=O)c3ccccc3C2=O)cc(I)c1O	-7	0	22	-1
